According to PubChem BioAssay (NCI):
About 83,000 compounds went through this panel and 20% of them were active in at least one assay; those are over-represented in the sample as a whole.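 Each cell line was grown in a 96-well plate and treated with one concentration of compound for 48 hours. Values below 10 were considered active.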 A number with no mark means an inactive call. Activity calls are given as the source filed them.

Experiments:
Assay in all cases: NCI-60 one-dose screen, 48 h (100 = growth as untreated, 0 = no growth, -100 = all killed)
Details in all cases: 10 µM unless noted
T-47D breast = tested on: T-47D breast
BT-549 breast = tested on: BT-549 breast
MDA-MB-435 melanoma = tested on: MDA-MB-435 melanoma
SW-620 colon = tested on: SW-620 colon
MCF7 breast = tested on: MCF7 breast
HCT-116 colon = tested on: HCT-116 colon
HCC-2998 colon = tested on: HCC-2998 colon
KM12 colon = tested on: KM12 colon

Row | SMILES | growth (T-47D breast) | growth (BT-549 breast) | growth (MDA-MB-435 melanoma) | growth (SW-620 colon) | growth (MCF7 breast) | growth (HCT-116 colon) | growth (HCC-2998 colon) | growth (KM12 colon)
1 | O=C(Nc1ccc(Cl)cc1)Nc1nc2ccc([N+](=O)[O-])cc2s1 | -25.9% (active) | -38% (active) | -27.7% (active) | 0.202% (active) | -15.4% (active) | -35.1% (active) | -27.6% (active) | -13.2% (active)
2 | CC(=O)NC(C)(C)C(=O)N1CCC[C@H]1C(=O)NC(C)(C)C(=O)N[C@@H](C)C(=O)NC(C)(C)C(=O)NC(C)(C)C(=O)N[C@@H](CCC(N)=O)C(=O)NC(C)(C)C(=O)N[C@H](C(=O)NC(C)(C)C(=O)NCC(=O)N[C@@H](CC(C)C)C(=O)NC(C)(C)C(=O)N1CCC[C@H]1C(=O)N[C@H](C(=O)NC(C)(C)C(=O)NC(C)(C)C(=O)N[C@@H](CCC(N)=O)C(=O)N[C@@H](CCC(N)=O)C(=O)N[C@H](CO)Cc1ccccc1)C(C)C)C(C)C | 10% [4.25 µM] | -56.1% [4.25 µM] (active) | 17% [4.25 µM] | 45.5% [4.25 µM] | 12.4% [4.25 µM] | 24.1% [4.25 µM] | 39.7% [4.25 µM] | 35.7% [4.25 µM]
3 | COc1ccc(N)cc1C(=O)Nc1cccc(-c2cc(=O)c3c(OC)c(OC)c(OC)cc3o2)c1 | 41.7% | 51.2% | 77.4% | 91.4% | 45.2% | 65.5% | 55.3% | 63.6%
4 | C[C@@H]1C[C@H]2C(=O)OCC(NC(=O)[C@H](Cc3cc(F)cc(F)c3)NC(=O)Nc3ccc(Cl)cc3F)C(=O)N3CCC[C@H]3C(=O)N3CCCC[C@H]3C(=O)N[C@@H](C)C(=O)N2C1 (stereo partly specified) | 28.8% | 21.4% | 19.9% | 37.7% | 12.6% | -6.65% (active) | 15.8% | 36.1%
5 | CC[C@@](C)(NC(=O)C(C)(C)NC(=O)[C@@H](NC(=O)[C@@H]1CCCN1C(=O)C(C)(C)NC(=O)[C@H](CC(C)C)NC(=O)CNC(=O)C(C)(C)NC(=O)[C@@H](NC(=O)C(C)(C)NC(=O)[C@H](CCC(N)=O)NC(=O)[C@H](C)NC(=O)C(C)(C)NC(=O)[C@H](C)NC(=O)C(C)(C)NC(=O)[C@@H]1CCCN1C(=O)C(C)(C)NC(C)=O)C(C)C)C(C)C)C(=O)N[C@@H](CCC(N)=O)C(=O)N[C@@H](CCC(N)=O)C(=O)N[C@H](CO)Cc1ccccc1 | 0.666% [4.25 µM] (active) | -50.2% [4.25 µM] (active) | 4.98% [4.25 µM] (active) | 54.9% [4.25 µM] | 9.62% [4.25 µM] (active) | 27.8% [4.25 µM] | 29.3% [4.25 µM] | 29.5% [4.25 µM]
6 | CC(C)c1nn(-c2ccccc2)c(N2CCCCC2)c1/C=N/NC(N)=S | 66.8% | 85.2% | 97.5% | 101% | 75.7% | 79.1% | 105% | 103%
7 | COc1ccc(-c2nc3cc(Cl)c(Cl)cc3n2CC(=O)N=Nc2c(O)[nH]c3ccc(Cl)cc23)cc1 | -14.4% (active) | 25.8% | 16.9% | 32.1% | 40% | 7.71% (active) | 29.8% | 59%
8 | CCOc1ccc2nc(NC(=O)Nc3ccccc3C)sc2c1 | 47.7% | 53.8% | -11.1% (active) | 29.2% | 27.7% | 39.8% | 81.4% | 40.7%
9 | COc1ccc(-c2cc(-c3ccc(Cl)cc3)nc3nc(N)nn23)cc1 | 91.4% | 92.3% | 102% | 104% | 89.9% | 98.8% | 100% | 99.7%
10 | COc1ccc2c(c1)c(-c1nn3c(=O)cc(-c4ccccc4)nc3s1)cn2C | 16% | 49.8% | -23.8% (active) | 28.1% | 18.9% | 22.7% | 75.2% | 44.7%
11 | CCOP(=O)(OCC)OC[C@]12CCC(C)(C)C[C@H]1C1=CC[C@@H]3[C@@]4(C)C/C(=C\c5cccnc5)[C@H](OP(=O)(OCC)OCC)C(C)(C)[C@@H]4CC[C@@]3(C)[C@]1(C)CC2 | 16.1% | 33.4% | 31.2% | 25.9% | 6.1% (active) | 11.1% | 33.1% | 23.6%
12 | O=S(=O)(Nc1ccc(-n2cnc3cc(-c4ccc(O)cc4)ccc32)cc1)C1CC1 | 72.9% | 91.9% | 87.7% | 102% | 73.9% | 92.7% | 103% | 68.7%
13 | CC(=O)NC(C)(C)C(=O)N[C@@H](C)C(=O)NC(C)(C)C(=O)N[C@@H](C)C(=O)NC(C)(C)C(=O)N[C@@H](C)C(=O)N[C@@H](CCC(N)=O)C(=O)NC(C)(C)C(=O)N[C@H](C(=O)NC(C)(C)C(=O)NCC(=O)N[C@@H](CC(C)C)C(=O)NC(C)(C)C(=O)N1CCC[C@H]1C(=O)N[C@H](C(=O)NC(C)(C)C(=O)NC(C)(C)C(=O)N[C@@H](CCC(N)=O)C(=O)N[C@@H](CCC(N)=O)C(=O)N[C@H](CO)CC1CCCCC1)C(C)C)C(C)C | 25% [5 µM] | -4.41% [5 µM] (active) | 9.46% [5 µM] (active) | 37.1% [5 µM] | 17.2% [5 µM] | 49.3% [5 µM] | 49.9% [5 µM] | 63.3% [5 µM]
14 | CNC(=O)c1cc(Oc2ccc3nc(NC(=O)c4cc(C)cc(C)c4)sc3c2)ccn1 | 80.1% | 11.6% | 40.6% | 92.7% | 82% | 32.9% | 103% | 91.3%
15 | CCc1ccc(NC(=O)N[C@@H](Cc2cccc(C)c2)C(=O)N[C@@H]2C(=O)N3CCC[C@H]3C(=O)N3CCCC[C@H]3C(=O)N[C@@H](CO)C(=O)N3C[C@H](C)C[C@H]3C(=O)O[C@H]2C)c(F)c1 | 27.4% | 24.9% | 16.8% | 34.7% | 17.6% | 11.8% | 23.9% | 37.6%
16 | Clc1ccccc1/C=C/c1nn2c(-c3ccncc3)nnc2s1 | 95% | 107% | 103% | 108% | 66.4% | 96.5% | 101% | 110%
17 | Cc1nn(-c2ccc(Cl)cc2)c(C)c1N=Nc1ccc2oc(=O)ccc2c1 | 45.9% | 101% | 85.4% | 94% | 78.7% | 66.5% | 105% | 90.3%
18 | COc1cc2cc(Oc3ccc(NC(=O)Nc4cc(C(F)(F)F)cc(C(F)(F)F)c4)cc3)c(C)nc2cc1OCCN(C)C | 106% | 114% | 106% | 106% | 93% | 110% | 103% | 104%
19 | COc1ccc(/C=N\NC(=O)c2ccc3nc(-c4ccc(Br)cc4)[nH]c3c2)cc1 | 55.8% | 65.8% | 35.5% | 23.5% | 15.8% | 12.5% | 59.4% | 25.9%
20 | COc1ccc(-c2nnc(SCc3ccc(O)c4ncccc34)n2-c2ccccc2)cc1 | 18.9% | 19.7% | 14.3% | 12.7% | 5.08% (active) | 7.39% (active) | 31.9% | 15.6%
21 | C/C=C/C=C1\C[C@H]2CO[C@H](O2)C1=O | 98.4% | 127% | 101% | 69.1% | 67.1% | 82.3% | 114% | 103%
22 | C=C(C)[C@@H]1CC[C@]2(C(=O)NCCCN(CCC#N)CCC#N)CC[C@]3(C)[C@H](CC[C@@H]4[C@@]5(C)CCC(=O)C(C)(C)[C@@H]5CC[C@]43C)[C@@H]12 | 91.2% | 118% | 101% | 100% | 84.9% | 97.1% | 104% | 95.9%
23 | CN1CCN(Cc2ccc(NC(=O)c3cncc(C#Cc4cnc5ccc(O[C@H]6CCOC6)nn45)c3)cc2C(F)(F)F)CC1 | 16.2% | -33.9% (active) | -86.8% (active) | -32.4% (active) | -62.6% (active) | -88.1% (active) | -61.3% (active) | -52.3% (active)
24 | C/C(=C(/C)C1CC1CCN(C(=O)c1ccccn1)S(=O)(=O)c1ccc(C)cc1)C1CCCCC1 (stereo unspecified) | 78.5% | 120% | 98.2% | 103% | 74.7% | 90.1% | 97.4% | 98.6%
25 | N#Cc1c(-c2cccs2)cc(-c2cnccn2)nc1SCC(=O)NNC(=S)Nc1ccc(F)cc1 | 102% | 118% | 101% | 105% | 86.1% | 102% | 109% | 101%
26 | CCOC(=O)C1=C(C)Nc2nnc(Nc3ccccc3)n2C1c1ccccc1 (stereo unspecified) | 58.2% | 84% | 86.8% | 35.2% | 55.7% | 7.91% (active) | 105% | 94.7%
27 | Cc1cc(F)cc(NS(=O)(=O)c2ccc(-c3cnc(C4CC4)o3)cc2)c1 | 26.7% | 48.8% | -20.9% (active) | 24.7% | 21.4% | 19.5% | 24.9% | 18.3%
